{"source": "PubChem BioAssay (NCI)", "note": "Several values for one entry are separate records, joined by “and”; a condition that tells them apart may be missing. Identical values can stand only once. About 83,000 compounds went through this panel and 20% of them were active in at least one assay; those are over-represented in the sample as a whole.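 Single-dose data. Exposure time 48 hours. Values below 10 considered active.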 Activity calls are given as the source filed them."}
{"test_system": "UACC-62 melanoma", "test": "NCI-60 one-dose screen, 48 h (100 = growth as untreated, 0 = no growth, -100 = all killed)", "details": "10 µM unless noted"}
{"smiles": "CC(O)c1cc2c(s1)C(=O)c1ccsc1C2=O", "note": "(stereo unspecified)", "growth": "-61.7% [100 µM] (active) and -100% [100 µM] (active)"}
{"smiles": "Cc1cc2c3c(nc4ccccc42)C(=O)c2cccnc2-c3n1", "growth": "-89.9% [100 µM] (active) and -100% [100 µM] (active)"}
{"smiles": "CCCCCCCCCCCCCC1=C(O)C(=O)C(CC2=C(O)C(=O)C(CCCCCCCCCCCCC)=C(O)C2=O)=C(O)C1=O", "growth": "9.52% [100 µM] (active) and -61.7% [100 µM] (active)"}
{"smiles": "CC12NC(=C(C#N)C#N)C(C#N)=C3NC(N)=C(C#N)C(=C31)Oc1ccccc12", "note": "(stereo unspecified)", "growth": "7.06% [100 µM] (active) and -61.2% [100 µM] (active)"}
{"smiles": "Cc1ccc(/C=N/Nc2ccc3ccccc3n2)s1", "growth": "11.2% [100 µM] (inactive) and -100% [100 µM] (active)"}
{"smiles": "CCCCOC(=O)C1CN2C(=NC1(C(F)(F)F)C(F)(F)F)Sc1ccccc12", "note": "(stereo unspecified)", "growth": "4.45% [100 µM] (active) and 54.9% [100 µM] (inactive)"}
{"smiles": "O=c1c(-c2ccc3c(c2)OCO3)coc2c3c(ccc12)OCO3", "growth": "49.2% [100 µM] (inactive) and -100% [100 µM] (active)"}
{"smiles": "O=c1c2ncn(C3CCCCO3)c2n(-c2ccccc2)c(=S)n1-c1ccccc1", "note": "(stereo unspecified)", "growth": "18.7% [100 µM] (inactive) and 4.84% [100 µM] (active)"}
{"smiles": "CC(C)C1OC23CCCCC2C(C#N)(C#N)C1(C#N)C(=N)O3", "note": "(stereo unspecified)", "growth": "-2.68% [100 µM] (active)"}
{"smiles": "CC1=CCC2C3(C)CCC2(C(C)C)C1C3", "note": "(stereo unspecified) (tested in a mixture with another compound)", "growth": "17.4% [100 µM] (inactive) and 0.443% [100 µM] (active)"}
{"smiles": "C=C1C(=O)OC2/C=C(\\CO)C(OC(C)=O)CC(O)/C(C)=C/C(OC(=O)C(C)CC)C12", "note": "(stereo unspecified)", "growth": "-85.5% [100 µM] (active) and -98.8% [100 µM] (active)"}
{"smiles": "Nc1nc(Nc2cc(F)c(Cl)c(F)c2)cc(=O)[nH]1", "growth": "85.2% [100 µM] (inactive) and -90.5% [100 µM] (active)"}
{"smiles": "CC(=O)c1cc2c(s1)C(=O)c1sccc1C2=O", "growth": "-45.9% [100 µM] (active) and -100% [100 µM] (active)"}
{"smiles": "COc1ccc(C2=C(N)c3ccccc3C2=O)cc1", "growth": "44.1% [100 µM] (inactive) and 22.1% [100 µM] (inactive)"}
{"smiles": "Cc1cc(N2CCCC2)c([N+](=O)[O-])cc1[N+](=O)[O-]", "growth": "64.5% [100 µM] (inactive) and 32.1% [100 µM] (inactive)"}
{"smiles": "Cc1c2c(c(O)c3c(O)cccc13)C(=O)C1(O)C(O)=C(C(=O)NCNc3ccc(C(N)=O)cn3)C(=O)C(N(C)C)C1C2", "note": "(stereo unspecified)", "growth": "-54.4% [100 µM] (active) and -74.8% [100 µM] (active)"}
